Bioassay records as filed in PubChem BioAssay.
Most compounds without a hit are left out; they make up all but 8% or so of the library.
SARS PLP yeast: inhibitors of SARS-CoV papain-like protease in yeast; Potency, µM (highest dose often 32.9 µM), for the others: at the top dose activity, positive = growth rescue, actives largely listed as activators; actives 0.19% (n = 330,000); AID 485353; S. cerevisiae expressing SARS-CoV PLpro, growth rescue; calls by dose curve; note: potency is the fitted concentration of half-maximal effect; 0% is about no effect; nearly all actives have a fitted effect of over 55% in size
LASV entry inh: inhibitors of Lassa virus binding or cell entry; Lassa virus pseudotype entry inhibition, cell reporter; Potency, µM (doses to about 37.9 µM), without a hit: at the highest dose activity change, negative = inhibition, most hits filed as inhibitors; actives 1.2% (n = 300,000); calls by dose curve; tested in HEK293 cells; note: potency is the fitted concentration of half-maximal effect; % is set by controls: 0 for no effect and ±100 for the full control effect; nearly all actives have a fitted effect of over 50% in size
Marburg entry inh: Marburg virus entry inhibition; Marburg virus pseudotyped entry inhibition, cell reporter; Potency, µM (highest dose often 37.8 µM), for the others: at the highest dose activity change, negative = inhibition, hits mostly inhibitors; actives 1.8% (n = 300,000); calls by dose curve; tested in HEK293 cells; note: potency is the fitted concentration of half-maximal effect; % is set by controls: 0 for no effect and ±100 for the full control effect
FMDV antiviral: antivirals against foot and mouth disease virus. FMDV antiviral cell-based qHTS. Potency, µM (series often up to 57.9 µM), for the others: top-dose activity change, negative = inhibition, usual class: inhibitors. actives 1.2% (n = 410,000); calls by dose curve; tested in HEK293T cells; note: read-out not given here; potency is the fitted concentration of half-maximal effect; % is set by controls: 0 for no effect and ±100 for the full control effect; nearly all actives have a fitted effect of over 45% in size
HCV inh: inhibitors of hepatitis C virus infection. actives 3.4% (n = 340,000). Huh7.5.1 HCVcc-Cre infection, luciferase reporter, 44 h. Potency, µM (doses to about 41.8 µM), for the others: at the top dose activity change, negative = inhibition, most hits filed as inhibitors; active = well fitted inhibition curve with a large enough effect; inconclusive = small, poorly fitted or top-dose-only effect, or another doubt; inactive = no such curve, though single readings can be large or run the other way; note: potency is the fitted concentration of half-maximal effect; % is set by controls: 0 for no effect and ±100 for the full control effect
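Cells (1,000/well) were plated 4 h before compound, then infected with HCVcc-Cre virus (~0.5 moi). After 44 h further culture, infection was read as luciferase luminescence following a 15 min substrate incubation at room temperature.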
HCMV inh: human cytomegalovirus inhibition | activity change, negative = inhibition, % at 57.5 µM | HFF cells, HCMV-luciferase reporter, 72 h; hits give low values | actives 4.5% (n = 410,000); in the data active = activity change below about -60%; inconclusive = no clear call, values can overlap the other calls; inactive = above about -39%; note: % is set by controls: 0 for no effect and ±100 for the full control effect
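After 16 h attachment at 37C, HFF cells received test compound and HCMV-luciferase (1 PFU/cell); reporter luminescence read 72 h later, data normalized against buffer-only and known inhibitor Salinomycin.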
* = called active by the depositor; ? = inconclusive; . = no result shown; [ ] = another dose, or the depositor's remark.

SMILES | SARS PLP yeast | LASV entry inh | Marburg entry inh | FMDV antiviral | HCV inh | HCMV inh
Cc1cc(C2=NNC(=NC3CC3)SC2)c(C)n1-c1ccccc1 | -23% | . | . | 0.1µM* | ? | -77*
Cc1cccc(C(=O)N(Cc2nc3ccccc3c(=O)[nH]2)C2CCCCC2)c1 | 0% | -27% | -21%[46.1 µM] | -18% | 0% | -79*
COCCCNc1ncnc2sc(C(=O)N3CCOCC3)c(C)c12 | . | . | . | -11% | . | .
COC(=O)[C@H](C)Sc1nc2c(c(=O)n(C)c(=O)n2C)n1CCC(C)C | . | . | -14% | . | . | .
CC(=O)Nc1cccc(OCCCNS(=O)(=O)c2ccc(C#N)cc2)c1 | 3% | -13%[46.1 µM] | ? | 1% | -21% | -11
O=C(COC(=O)Cc1cccc(F)c1)NC(=O)NC1CCCCC1 | 2% | 21% | -6%[46.1 µM] | -21% | 1% | 1
COc1ccccc1CNC(=O)c1cccc(Nc2nc3ccccc3n3nnnc23)c1 | . | 3%[46.1 µM] | 3%[46.1 µM] | ? | . | -25
COc1cc2c(cc1OC)C(C(C(=O)N(CCc1ccc(OC)c(OC)c1OC)CCc1ccc(OC)c(OC)c1OC)c1ccccc1)=NCC2 (stereo unspecified) | . | . | . | -22% | . | .
NC(=S)N/N=C1\CC(c2ccc3c(c2)OCCO3)Oc2ccc(F)cc21 (stereo unspecified) | -2% | ? | ? | -26% | ? | -32
CN(CC(=O)Nc1cccc(F)c1)CC(=O)Nc1ccc(Cl)cc1[N+](=O)[O-] | -4% | ? | 1%[46.1 µM] | 7% | 6% | 21
CC(=O)c1c(C)[nH]c(C(=O)CSc2nc3ccccc3c(=O)n2CCCN2CCOCC2)c1C | -3% | -3% | 21µM* | -17% | 0% | 24
Cc1c(/C=N/NC(=O)c2cccnc2)c2ccccc2n1Cc1ccccc1 | 5% | ? | -26%[46.1 µM] | 14µM* | 11µM* | -62*
CSCCC(NC(=O)c1ccccc1)C(=O)N1CC=C(c2ccccc2)CC1 (stereo unspecified) | 0% | 11µM* | ? | 9% | ? | -24
CC(C)CC(=O)NCCNC(=O)c1cc(OCC(F)(F)F)ccc1OCC(F)(F)F | 4% | -3% | 0% | -14% | 5% | 35
O=C(NN=Cc1ccc(N2CCOCC2)s1)c1ccc([N+](=O)[O-])cc1 | 1% | . | . | ? | 22µM* | 3
CN(CC(=O)Nc1ccc(Cl)cc1)C(=O)CCc1c[nH]c2ccccc12 | -2% | ? | -2%[46.1 µM] | -20% | -26% | -2
CC(=O)Nc1ccc(S(=O)(=O)Oc2cccc(N3C(=O)C4CCCCC4C3=O)c2)cc1 (stereo unspecified) | 4% | 4% | ? | 18µM* | 22% | -12
COc1ccc(CS(=O)(=O)/C(Cl)=C(/Cl)C(=O)Nc2ccc(OC)nc2)cc1 | -22% | 6.3µM* | 2.8µM* | 11µM* | 4µM* | .
O=C(CN1C(=O)C(=O)N(Cc2ccco2)C1=O)NC1CCCCC1 | 0% | . | . | -5% | 21% | -16
Cc1cnc(C(=O)N(CC(C)C)c2c(N)n(CC(C)C)c(=O)[nH]c2=O)cn1 | -3% | 5% | 10% | -20% | 10% | .
COc1cc(-c2noc(-c3ccccc3C(=O)NCc3ccco3)n2)cc(OC)c1OC | -2% | ? | ? | ? | 11µM* | 8
OCCNc1nc(Nc2ccccc2)nc2ccccc12 | -1% | -22% | ? | -22% | ? | 4
CCC1=Nc2cc(C(=O)NCc3ccco3)ccc2Sc2ccc(Cl)cc21 | -14% | ? | ? | -14% | ? | -67*
CN1CCN(c2ccc(CNS(=O)(=O)c3ccsc3)cc2)CC1 | -1% | . | . | 9% | 17% | -4
COc1ccc(N(Cc2cccs2)C(=O)c2ccc(OC)c(Cl)c2)cc1 | . | -23%[46.1 µM] | ? | -5% | . | -91*
COc1ccc(OC)c(COC(=O)c2cc([N+](=O)[O-])ccc2N2CCOCC2)c1 | 17% | . | . | -14% | 8.9µM* | -9
COC(=O)Cn1c(CN(C)Cc2ccccc2)nc2c1c(=O)n(C)c(=O)n2C | -1% | . | . | ? | -13% | -17
CC(C)c1ccc(/C=C2\C(=O)N(CCN3CCOCC3)C(=S)N2C)cc1 | 0% | ? | ? | ? | 10µM* | -66*
CCOC(=O)C1CCCN(C(=O)Cn2nc(CC)n3c(cc4occc43)c2=O)C1 (stereo unspecified) | . | -6%[46.1 µM] | 8%[46.1 µM] | ? | . | -3
CN(Cc1ccc(Cl)c(Cl)c1)C(=O)c1cccc(S(=O)(=O)N2CCN(Cc3ccccc3)CC2)c1 | -2% | . | . | -21% | 10µM* | 0
